The record followed here is ChEMBL document CHEMBL1961873, “Compounds: GSK PKIS; Assays: Nanosyn kinase panel” (2012).

Experiment [1] addresses Sphingosine kinase 1 (Homo sapiens) (UniProt Q9NYA1). The following applies: at 1 µM.
The target in experiment [2] is T1, Sphingosine kinase 2 (Homo sapiens) (UniProt Q9NRA0).
T1 sequence (whole entry): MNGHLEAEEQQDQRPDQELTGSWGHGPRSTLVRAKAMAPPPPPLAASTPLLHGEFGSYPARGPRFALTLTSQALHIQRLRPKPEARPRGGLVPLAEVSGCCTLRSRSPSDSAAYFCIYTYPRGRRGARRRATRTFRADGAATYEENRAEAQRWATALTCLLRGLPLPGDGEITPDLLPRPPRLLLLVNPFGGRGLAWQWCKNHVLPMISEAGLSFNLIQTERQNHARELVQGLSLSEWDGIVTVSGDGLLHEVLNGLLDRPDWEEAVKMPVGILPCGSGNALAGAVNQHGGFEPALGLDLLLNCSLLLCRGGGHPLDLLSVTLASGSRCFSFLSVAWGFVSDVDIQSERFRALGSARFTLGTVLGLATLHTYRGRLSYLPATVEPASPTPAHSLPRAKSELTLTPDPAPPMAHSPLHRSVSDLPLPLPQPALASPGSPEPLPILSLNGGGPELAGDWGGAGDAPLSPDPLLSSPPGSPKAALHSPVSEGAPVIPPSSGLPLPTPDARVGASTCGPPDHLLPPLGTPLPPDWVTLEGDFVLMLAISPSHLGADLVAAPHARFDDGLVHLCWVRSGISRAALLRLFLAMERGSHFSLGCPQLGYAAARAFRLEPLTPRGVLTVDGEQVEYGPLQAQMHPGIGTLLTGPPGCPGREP
The settings on record: at 0.1 µM.

For experiment [3], the target named is T1, Sphingosine kinase 2 (Homo sapiens). The following applies: at 1 µM.
The target of experiment [4] is Casein kinase II subunit alpha (Homo sapiens) (UniProt P68400). The following applies: at 0.1 µM.
Sequence of Casein kinase II subunit alpha (Homo sapiens) (P68400 whole entry, looked up): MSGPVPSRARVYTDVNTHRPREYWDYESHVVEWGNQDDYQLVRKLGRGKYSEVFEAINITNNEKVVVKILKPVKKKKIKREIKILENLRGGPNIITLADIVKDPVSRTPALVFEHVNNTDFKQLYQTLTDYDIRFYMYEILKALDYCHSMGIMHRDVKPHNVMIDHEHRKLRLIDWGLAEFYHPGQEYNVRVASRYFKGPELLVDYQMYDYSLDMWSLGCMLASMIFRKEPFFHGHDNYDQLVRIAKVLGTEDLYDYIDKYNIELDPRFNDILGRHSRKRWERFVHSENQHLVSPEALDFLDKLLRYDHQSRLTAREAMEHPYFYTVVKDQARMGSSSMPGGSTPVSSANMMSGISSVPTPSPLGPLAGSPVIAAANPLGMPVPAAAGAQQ
Experiment [5] shares this target. The following applies: at 1 µM.
For experiment [6], the target named is T2, Inhibitor of nuclear factor kappa-B kinase subunit alpha (Homo sapiens) (UniProt O15111).
T2 sequence (whole entry): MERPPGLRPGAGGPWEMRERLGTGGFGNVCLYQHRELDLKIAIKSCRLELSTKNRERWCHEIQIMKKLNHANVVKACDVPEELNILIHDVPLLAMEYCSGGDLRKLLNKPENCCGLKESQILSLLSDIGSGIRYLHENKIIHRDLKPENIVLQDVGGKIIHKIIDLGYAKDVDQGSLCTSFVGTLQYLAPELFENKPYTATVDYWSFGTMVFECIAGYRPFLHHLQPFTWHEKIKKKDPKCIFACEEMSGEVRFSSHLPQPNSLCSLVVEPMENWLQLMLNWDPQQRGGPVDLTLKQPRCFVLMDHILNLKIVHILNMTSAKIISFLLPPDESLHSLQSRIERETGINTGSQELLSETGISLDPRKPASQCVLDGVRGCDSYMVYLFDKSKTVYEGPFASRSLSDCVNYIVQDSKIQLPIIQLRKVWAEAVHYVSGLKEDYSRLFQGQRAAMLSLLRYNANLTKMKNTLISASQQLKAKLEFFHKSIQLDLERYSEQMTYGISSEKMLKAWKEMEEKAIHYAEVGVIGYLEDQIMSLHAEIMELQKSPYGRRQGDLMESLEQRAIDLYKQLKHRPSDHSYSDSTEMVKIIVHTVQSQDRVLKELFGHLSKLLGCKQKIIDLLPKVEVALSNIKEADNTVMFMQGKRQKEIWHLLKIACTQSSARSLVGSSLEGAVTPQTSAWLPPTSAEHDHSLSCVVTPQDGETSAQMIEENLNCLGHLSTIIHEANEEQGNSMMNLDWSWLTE
The settings on record: at 0.1 µM.

The target in experiment [7] is T2, Inhibitor of nuclear factor kappa-B kinase subunit alpha (Homo sapiens). The settings on record: at 1 µM.
For experiment [8], the target named is T3, Inhibitor of nuclear factor kappa-B kinase subunit beta (Homo sapiens) (UniProt O14920).
T3 sequence (whole entry): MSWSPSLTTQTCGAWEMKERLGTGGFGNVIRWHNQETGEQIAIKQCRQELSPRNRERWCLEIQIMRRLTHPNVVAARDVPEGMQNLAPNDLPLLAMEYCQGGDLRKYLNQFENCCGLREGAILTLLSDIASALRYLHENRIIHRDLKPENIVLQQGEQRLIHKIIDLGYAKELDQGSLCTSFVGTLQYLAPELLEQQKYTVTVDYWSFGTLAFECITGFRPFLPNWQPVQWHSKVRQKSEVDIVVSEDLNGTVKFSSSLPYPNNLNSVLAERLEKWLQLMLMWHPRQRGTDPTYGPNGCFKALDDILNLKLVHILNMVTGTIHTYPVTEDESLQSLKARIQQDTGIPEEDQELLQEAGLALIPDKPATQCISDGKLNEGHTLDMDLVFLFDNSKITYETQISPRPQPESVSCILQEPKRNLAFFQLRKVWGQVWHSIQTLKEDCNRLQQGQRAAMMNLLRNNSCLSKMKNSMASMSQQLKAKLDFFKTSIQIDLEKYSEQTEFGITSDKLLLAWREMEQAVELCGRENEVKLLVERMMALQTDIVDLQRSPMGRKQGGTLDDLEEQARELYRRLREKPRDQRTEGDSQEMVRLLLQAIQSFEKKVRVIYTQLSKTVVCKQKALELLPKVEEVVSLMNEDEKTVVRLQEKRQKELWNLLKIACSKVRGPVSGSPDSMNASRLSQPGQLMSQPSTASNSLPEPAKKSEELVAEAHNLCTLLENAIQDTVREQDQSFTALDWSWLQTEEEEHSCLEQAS
The following applies: at 0.1 µM.

Experiment [9] has as its target T3, Inhibitor of nuclear factor kappa-B kinase subunit beta (Homo sapiens). The settings on record: at 1 µM.
The target of experiment [10] is T4, Inhibitor of nuclear factor kappa-B kinase subunit epsilon (Homo sapiens) (UniProt Q14164).
T4 sequence (whole entry): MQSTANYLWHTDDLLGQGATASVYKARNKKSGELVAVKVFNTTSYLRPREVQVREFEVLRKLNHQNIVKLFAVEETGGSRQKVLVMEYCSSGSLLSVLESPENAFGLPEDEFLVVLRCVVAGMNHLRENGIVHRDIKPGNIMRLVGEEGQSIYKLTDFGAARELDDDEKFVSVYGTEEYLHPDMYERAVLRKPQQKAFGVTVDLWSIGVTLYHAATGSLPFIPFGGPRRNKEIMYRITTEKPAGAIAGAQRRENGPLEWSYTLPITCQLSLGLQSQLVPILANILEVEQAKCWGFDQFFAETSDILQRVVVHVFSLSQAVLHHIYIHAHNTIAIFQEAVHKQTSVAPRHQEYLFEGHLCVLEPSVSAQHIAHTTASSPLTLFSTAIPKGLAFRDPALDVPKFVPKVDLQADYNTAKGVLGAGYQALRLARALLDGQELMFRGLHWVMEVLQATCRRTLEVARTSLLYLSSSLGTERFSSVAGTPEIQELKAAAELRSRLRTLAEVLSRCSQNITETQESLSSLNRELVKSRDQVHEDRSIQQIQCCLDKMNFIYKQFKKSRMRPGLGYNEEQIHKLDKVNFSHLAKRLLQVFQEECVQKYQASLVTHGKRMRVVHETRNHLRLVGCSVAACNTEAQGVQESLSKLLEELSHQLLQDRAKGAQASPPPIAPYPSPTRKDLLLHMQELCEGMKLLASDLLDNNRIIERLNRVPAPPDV
The following applies: at 0.1 µM.

For experiment [11], the target named is T4, Inhibitor of nuclear factor kappa-B kinase subunit epsilon (Homo sapiens). The settings on record: at 1 µM.
Experiment [12] concerns the target T5, Serine/threonine-protein kinase Nek1 (Homo sapiens) (UniProt Q96PY6).
T5 sequence (whole entry): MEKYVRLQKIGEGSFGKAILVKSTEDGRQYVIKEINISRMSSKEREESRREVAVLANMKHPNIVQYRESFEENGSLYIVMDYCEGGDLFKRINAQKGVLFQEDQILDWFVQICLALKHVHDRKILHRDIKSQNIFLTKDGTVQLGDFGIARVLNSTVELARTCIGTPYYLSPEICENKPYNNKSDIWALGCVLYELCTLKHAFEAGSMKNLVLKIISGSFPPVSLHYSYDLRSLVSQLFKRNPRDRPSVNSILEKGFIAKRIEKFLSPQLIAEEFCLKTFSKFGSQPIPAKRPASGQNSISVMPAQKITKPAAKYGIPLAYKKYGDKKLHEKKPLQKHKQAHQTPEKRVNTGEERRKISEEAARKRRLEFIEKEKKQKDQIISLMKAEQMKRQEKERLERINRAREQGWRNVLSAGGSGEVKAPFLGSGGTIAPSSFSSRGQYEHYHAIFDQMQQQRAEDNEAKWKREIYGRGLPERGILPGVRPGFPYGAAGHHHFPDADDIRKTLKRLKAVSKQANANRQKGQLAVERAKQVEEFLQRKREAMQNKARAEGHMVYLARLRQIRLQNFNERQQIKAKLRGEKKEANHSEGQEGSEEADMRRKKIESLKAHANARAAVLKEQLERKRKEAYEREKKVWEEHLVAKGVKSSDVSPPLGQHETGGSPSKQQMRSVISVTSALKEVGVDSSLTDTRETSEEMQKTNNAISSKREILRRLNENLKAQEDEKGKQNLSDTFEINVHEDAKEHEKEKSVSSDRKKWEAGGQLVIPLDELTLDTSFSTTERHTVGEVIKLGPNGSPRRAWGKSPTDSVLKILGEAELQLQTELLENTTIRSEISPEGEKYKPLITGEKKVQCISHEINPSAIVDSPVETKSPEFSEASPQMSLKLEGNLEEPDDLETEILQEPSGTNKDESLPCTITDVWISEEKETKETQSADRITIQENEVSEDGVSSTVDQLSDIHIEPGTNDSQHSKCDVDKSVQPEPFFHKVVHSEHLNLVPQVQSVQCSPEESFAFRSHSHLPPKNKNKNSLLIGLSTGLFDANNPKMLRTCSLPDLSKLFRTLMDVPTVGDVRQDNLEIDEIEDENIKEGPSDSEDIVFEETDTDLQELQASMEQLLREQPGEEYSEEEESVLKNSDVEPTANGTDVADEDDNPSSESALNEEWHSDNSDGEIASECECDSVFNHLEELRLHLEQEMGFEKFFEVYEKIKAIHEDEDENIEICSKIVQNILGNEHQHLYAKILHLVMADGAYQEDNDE
The settings on record: at 0.1 µM.

Experiment [13] addresses T5, Serine/threonine-protein kinase Nek1 (Homo sapiens). The following applies: at 1 µM.
Experiment [14] addresses T6, Serine/threonine-protein kinase Nek2 (Homo sapiens) (UniProt P51955).
T6 sequence (whole entry): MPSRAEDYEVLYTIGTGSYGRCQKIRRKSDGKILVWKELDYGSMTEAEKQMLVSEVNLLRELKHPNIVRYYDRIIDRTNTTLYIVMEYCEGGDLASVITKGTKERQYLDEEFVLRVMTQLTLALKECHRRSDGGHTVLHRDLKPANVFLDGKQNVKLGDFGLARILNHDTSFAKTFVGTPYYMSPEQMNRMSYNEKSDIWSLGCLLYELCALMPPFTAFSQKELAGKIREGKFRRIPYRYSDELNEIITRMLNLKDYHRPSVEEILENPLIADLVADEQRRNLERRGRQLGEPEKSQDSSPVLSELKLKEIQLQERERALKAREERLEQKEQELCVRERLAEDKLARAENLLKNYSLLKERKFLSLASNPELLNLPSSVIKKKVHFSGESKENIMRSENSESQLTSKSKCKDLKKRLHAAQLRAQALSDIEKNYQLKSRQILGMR
The following applies: at 0.1 µM.

In experiment [15] the target is T6, Serine/threonine-protein kinase Nek2 (Homo sapiens). The following applies: at 1 µM.
For experiment [16], the target named is Serine/threonine-protein kinase Nek6 (Homo sapiens) (UniProt Q9HC98). The following applies: at 0.1 µM.
Sequence of Serine/threonine-protein kinase Nek6 (Homo sapiens) (Q9HC98 whole entry): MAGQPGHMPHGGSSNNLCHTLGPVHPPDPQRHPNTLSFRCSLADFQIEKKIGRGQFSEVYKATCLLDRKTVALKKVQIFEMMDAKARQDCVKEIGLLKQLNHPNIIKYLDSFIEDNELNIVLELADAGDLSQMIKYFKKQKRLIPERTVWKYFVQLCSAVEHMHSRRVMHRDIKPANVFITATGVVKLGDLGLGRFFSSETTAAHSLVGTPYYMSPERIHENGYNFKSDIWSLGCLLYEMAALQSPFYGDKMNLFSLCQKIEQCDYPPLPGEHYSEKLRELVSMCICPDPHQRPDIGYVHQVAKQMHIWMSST
Experiment [17] has the same target. The following applies: at 1 µM.
For experiment [18], the target named is Serine/threonine-protein kinase Nek7 (Homo sapiens) (UniProt Q8TDX7). The settings on record: at 0.1 µM.
Sequence of Serine/threonine-protein kinase Nek7 (Homo sapiens) (Q8TDX7 whole entry, looked up): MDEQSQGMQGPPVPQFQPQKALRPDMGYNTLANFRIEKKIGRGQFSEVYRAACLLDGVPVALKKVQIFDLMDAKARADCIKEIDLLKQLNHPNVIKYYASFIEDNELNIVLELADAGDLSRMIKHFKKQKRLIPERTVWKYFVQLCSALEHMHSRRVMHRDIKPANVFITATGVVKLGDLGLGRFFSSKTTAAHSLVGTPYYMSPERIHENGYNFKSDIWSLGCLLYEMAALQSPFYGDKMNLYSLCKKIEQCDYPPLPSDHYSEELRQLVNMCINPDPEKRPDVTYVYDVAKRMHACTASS
The target is the same in experiment [19]. The following applies: at 1 µM.
The target of experiment [20] is T7, Serine/threonine-protein kinase Nek9 (Homo sapiens) (UniProt Q8TD19).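 Further: reported value is the mean percent inhibition of NEK9.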
T7 sequence (whole entry): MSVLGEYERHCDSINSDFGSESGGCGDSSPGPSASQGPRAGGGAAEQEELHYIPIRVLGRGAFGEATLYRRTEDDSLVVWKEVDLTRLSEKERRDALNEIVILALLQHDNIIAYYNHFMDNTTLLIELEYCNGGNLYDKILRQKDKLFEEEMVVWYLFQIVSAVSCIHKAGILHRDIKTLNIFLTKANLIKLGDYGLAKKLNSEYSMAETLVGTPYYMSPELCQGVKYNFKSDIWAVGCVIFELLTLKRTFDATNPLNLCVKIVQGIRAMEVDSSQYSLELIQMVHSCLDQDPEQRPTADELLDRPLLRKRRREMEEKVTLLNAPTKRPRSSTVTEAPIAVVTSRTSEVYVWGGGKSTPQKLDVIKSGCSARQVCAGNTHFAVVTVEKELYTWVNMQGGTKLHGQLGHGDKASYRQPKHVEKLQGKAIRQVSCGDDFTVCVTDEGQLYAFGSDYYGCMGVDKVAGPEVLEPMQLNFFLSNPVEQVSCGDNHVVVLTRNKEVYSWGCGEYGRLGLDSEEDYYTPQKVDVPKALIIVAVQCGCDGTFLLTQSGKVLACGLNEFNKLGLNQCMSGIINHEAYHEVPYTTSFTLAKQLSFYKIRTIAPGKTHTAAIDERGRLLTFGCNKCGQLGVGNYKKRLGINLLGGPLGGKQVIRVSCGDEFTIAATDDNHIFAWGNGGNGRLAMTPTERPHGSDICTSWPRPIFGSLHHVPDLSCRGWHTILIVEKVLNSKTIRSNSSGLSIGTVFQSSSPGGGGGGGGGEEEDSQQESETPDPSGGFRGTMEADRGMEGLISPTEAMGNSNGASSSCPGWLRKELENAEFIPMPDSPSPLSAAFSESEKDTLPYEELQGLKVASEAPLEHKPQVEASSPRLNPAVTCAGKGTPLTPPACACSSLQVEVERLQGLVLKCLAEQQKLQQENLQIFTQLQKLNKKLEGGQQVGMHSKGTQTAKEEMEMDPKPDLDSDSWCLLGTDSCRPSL
The following applies: at 0.1 µM.

Sequence of Sphingosine kinase 1 (Homo sapiens) (Q9NYA1 whole entry): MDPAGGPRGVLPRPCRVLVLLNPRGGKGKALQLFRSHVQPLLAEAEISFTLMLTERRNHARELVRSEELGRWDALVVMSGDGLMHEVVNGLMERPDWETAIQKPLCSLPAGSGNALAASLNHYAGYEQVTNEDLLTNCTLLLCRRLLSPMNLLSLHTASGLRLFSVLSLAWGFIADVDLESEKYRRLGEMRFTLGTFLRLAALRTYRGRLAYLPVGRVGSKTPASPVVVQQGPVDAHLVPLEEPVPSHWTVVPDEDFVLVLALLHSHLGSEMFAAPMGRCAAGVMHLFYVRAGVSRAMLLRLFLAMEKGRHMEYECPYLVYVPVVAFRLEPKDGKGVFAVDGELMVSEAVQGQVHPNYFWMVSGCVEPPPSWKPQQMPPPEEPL

Turning to `COc1ccc2c(-c3ccnc(Nc4cccc(OC(F)(F)F)c4)n3)cnn2n1`, the inhibition was -1.74% in [1]; 1.81% in [2]; -2.35% in [3]; 4% in experiment [4]; 20% in [5]; 4.59% in experiment [6]. In addition, the inhibition in experiment [7] is 7.22%; in experiment [8] it was 3.15%; in experiment [9] it was 6.88%; in [10], 9.38%; in experiment [11] it was 26.7%; in experiment [12] it was 3.61%. In addition, the inhibition in experiment [13] is 6.35%; in experiment [14], 5.13%; in experiment [15] it was 4.77%; in experiment [16], 3.21%; in experiment [17] it was 4.5%; in experiment [18], 3.37%. For the same molecule, the inhibition was 4.57% in experiment [19] and 5.79% in experiment [20].
